Assay results reported in PubChem BioAssay AID1224856 (National Center for Advancing Translational Sciences (NCATS), 2016).
Inconclusive results are not listed. Activity calls are given as the source filed them. The call rests on the fitted dose curve; in most records, active means well fitted curve in the direction sought with a large enough effect; inconclusive means small, poorly fitted or top-dose-only effect, or another doubt; inactive means no such curve, though single readings can be large or run the other way.

assay: Cell viability assay for measurement of the protective activity of small molecules against cell death caused by Zika virus infection in human astrocytes; details: human astrocytes ZIKV-induced death, ATP luminescence, 72 h; series mostly up to 46.1 µM; protection from virus-induced death: at the top concentration
Excerpt: National Center for Advancing Translational Sciences [NCATS] Johns Hopkins University School of Medicine Florida State University Assay Overview: Zika virus infection causes cell death in certain cell types including human neural progenitor cells (hNPCs), astrocytes, and astrocytoma cell line (SNB-19). This cell viability assay measures the ATP content (level) in human astrocytes using a luminescence readout that is proportional to viable cell numbers. Decrease in the luminescence signal after Zika virus infection indicates the cell death caused by Zika virus. Small molecule inhibitors […] the decreased luminescence signal after Zika virus infection, indicating the protective effect of that small molecule on the cell death caused by Zika virus infection. This observed protective effect of small molecules against Zika virus induced cell death may result from inhibition of virus replication or cellular response to the virus infection.
Assay Protocol Summary: The medium for astrocytes contains AM basal medium (ScienCell, Cat.# 1801), AGS (ScienCell, Cat.# 1801), 10% FBS, and 1% Pen/Strep. The ATP content assay kit (PerkinElmer, Cat.# 6016731) was used to determine cell viability. The reagent was reconstituted and prepared as described by the manufacturer. Cells were seeded in 384- or 1536-well assay plates and cultured at 37 C with 5% CO2 for 16 to 20 hours. The typical cell seeding density in the 1536-well plate assay is 350 cells/well in 3 ul medium for astrocytes in the tissue cultured treated/PDL coated plates. Compounds were added to cells and incubated for one hour before addition of ZIKV solution to cells (2 FFU/cell). After incubation at 37 C with 5% CO2 for 72 hours, the reagent mixture of the ATP content assay kit was added to each well, followed by incubation at room temperature for 10 minutes. The luminescence intensity of the assay plates was measured using a ViewLux plate reader (PerkinElmer). […] The percentage inhibitions of the decreased cell viability by small molecule inhibitors were then calculated.

For `COc1cccc(-c2cc(=O)c3ccccc3o2)c1N`, which “protection from virus-induced death” value is on record?
Its value is -7.91% (inactive).

For `Cc1[nH]c(C=C2C(=O)Nc3ccccc32)c(C)c1CCC(=O)O`, which “protection from virus-induced death” value is on record?
The value was 3.65% (inactive).

With `Cc1nc(N)sc1-c1ccnc(Nc2ccc(N3CCOCC3)cc2)n1` as the compound, how does the “protection from virus-induced death” value read?
The value was 1.74% (inactive).

For `CC(C)OC(=O)CCCC=CC[C@@H]1[C@H](C=C[C@@H](O)COc2cccc(C(F)(F)F)c2)[C@H](O)C[C@@H]1O`, which “protection from virus-induced death” value is on record?
The value was 16% (inactive).

Which “protection from virus-induced death” value does the source give for `CS(=O)(=O)c1ccc(-c2cn3ccccc3n2)cc1` here?
The value was -6.51% (inactive).

With `CC(=O)Nc1ccc([C@H](C)C(=O)Nc2ncc(C(C)C)s2)cc1` as the compound, how does the Potency read?
Its Potency is 4.89 µM (active).

Which “protection from virus-induced death” value does the source give for `CN(C)CCCSc1ccccc1NC(=O)/C=C/c1ccccc1` here?
The value was -2.15% (inactive).

For `Cc1c(NC(=O)c2ccc(C(C)(C)C)cc2)cccc1-c1cn(C)c(=O)c(Nc2ccc(C(=O)N3CCOCC3)cc2)n1`, which “protection from virus-induced death” value is on record?
Its value is 1.63% (inactive).

For `Oc1ccc([C@H]2CNCc3c2ccc(O)c3O)cc1O`, which “protection from virus-induced death” value is on record?
Its value is 2.33% (inactive).

Which “protection from virus-induced death” value does the source give for `CC(=NNC(=S)N1CCC1)c1ccccn1` here?
Its value is -5.84% (inactive).

For `CN(C)c1ccc(N=NS(=O)(=O)O)cc1`, which “protection from virus-induced death” value is on record?
Its value is -4.46% [at 88.3 µM] (inactive).

For `CCCCCNC(=O)N1CCC(CN(Cc2ccc(Cl)cc2)Cc2ccc([N+](=O)[O-])s2)C1` (stereo not given), which “protection from virus-induced death” value is on record?
Its value is 0.395% (inactive).

For `COc1ccc(NC(=O)/C=C/c2ccc(Cl)cc2)cc1`, which “protection from virus-induced death” value is on record?
Its value is 7.03% (inactive).

For `O=S(=O)(O)c1ccc2nc(-c3ccccc3)[nH]c2c1`, which “protection from virus-induced death” value is on record?
Its value is -6.93% (inactive).

For `O=C(Nc1ccc(C(=O)O)c(O)c1)c1ccccc1`, which “protection from virus-induced death” value is on record?
The value was 1.26% (inactive).

For `CC1(C)OC2=C(C(=O)c3ccccc3C2=O)[C@H](NCc2ccccc2)[C@H]1O`, which “protection from virus-induced death” value is on record?
Its value is -10.5% [at 88.3 µM] (inactive).

Which “protection from virus-induced death” value does the source give for `CC1=C(CO)C(=O)O[C@@H]([C@@H](C)[C@H]2CC[C@H]3[C@@H]4C[C@H]5O[C@]56[C@@H](O)C=CC(=O)[C@]6(C)[C@@H]4CC[C@]23C)C1` here?
The value was -0.531% (inactive).

For `COc1ccc(-c2cc(=S)ss2)cc1`, which “protection from virus-induced death” value is on record?
Its value is 3.7% (inactive).

Which “protection from virus-induced death” value does the source give for `CC(O)=C(C#N)C(=O)Nc1ccc(C(F)(F)F)cc1` here?
The value was -8.15% (inactive).

For `CC[C@]1(O)C[C@H]2CN(CCc3c([nH]c4ccccc34)[C@@](C(=O)OC)(c3cc4c(cc3OC)N(C=O)[C@H]3[C@@](O)(C(=O)OC)[C@H](OC(C)=O)[C@]5(CC)C=CCN6CC[C@]43[C@@H]65)C2)C1`, which “protection from virus-induced death” value is on record?
The value was 0.154% (inactive).

Which “protection from virus-induced death” value does the source give for `N#CC1(c2ccc(NC(=O)c3cccnc3NCc3ccncc3)cc2)CCCC1` here?
Its value is 5.4% (inactive).

With `CC=CC[C@@H](C)C(=O)[C@H]1C(=O)N[C@@H](C(C)C)C(=O)N(C)CC(=O)N(C)[C@@H](CC(C)C)C(=O)N[C@@H](C(C)C)C(=O)N(C)[C@@H](CC(C)C)C(=O)N[C@@H](C)C(=O)N[C@H](C)C(=O)N(C)[C@@H](CC(C)C)C(=O)N(C)[C@@H](CC(C)C)C(=O)N(C)[C@@H](C(C)C)C(=O)N1C` as the compound, how does the “protection from virus-induced death” value read?
The value was -4.94% (inactive).

With `Nc1nc2ccc([N+](=O)[O-])cc2s1` as the compound, how does the “protection from virus-induced death” value read?
The value was 0.8% [at 88.3 µM] (inactive).

Which “protection from virus-induced death” value does the source give for `O=c1cc(-c2ccccc2)oc2cc(O)cc(O)c12` here?
The value was 0.394% (inactive).

Which “protection from virus-induced death” value does the source give for `COc1ccc(-c2coc3cc(O)ccc3c2=O)cc1` here?
Its value is -3.84% (inactive).

For `O=C(c1ccccc1)c1ccc2n1CCC2C(=O)O` (stereo not given), which “protection from virus-induced death” value is on record?
Its value is 1.12% (inactive).

For `COC1(CS(=O)c2ccccc2)CCN(CCc2c[nH]c3ccc(F)cc23)CC1` (stereo not given), which “protection from virus-induced death” value is on record?
Its value is -3.55% (inactive).

Which “protection from virus-induced death” value does the source give for `O=C(O)Cc1ccc(-c2ccccc2)cc1` here?
Its value is 1.03% (inactive).

Which “protection from virus-induced death” value does the source give for `CC(=O)OC(C)OC(=O)C(C)c1ccc(-c2ccccc2)c(F)c1` (stereo not given) here?
The value was 3.37% (inactive).

With `N[C@H](CSC(c1ccccc1)(c1ccccc1)c1ccccc1)C(=O)O` as the compound, how does the “protection from virus-induced death” value read?
Its value is -0.938% (inactive).

For `Oc1ccc(/C=C/c2cc(O)cc(O)c2)cc1`, which “protection from virus-induced death” value is on record?
Its value is -6.36% (inactive).

Which “protection from virus-induced death” value does the source give for `O=C(O)c1cccc(-c2noc(-c3ccccc3F)n2)c1` here?
Its value is -5.89% (inactive).

Which “protection from virus-induced death” value does the source give for `O=C(O)[C@H](CC(=O)N1C[C@@H]2CCCC[C@H]2C1)Cc1ccccc1` here?
Its value is 6.96% (inactive).

For `O=c1c(-c2ccc(O)cc2)coc2cc(OC3O[C@H](CO)[C@H](O)[C@H](O)[C@H]3O)cc(O)c12` (stereo not given in full), which “protection from virus-induced death” value is on record?
The value was 4.77% (inactive).

For `CCCCCCOc1ccccc1C(N)=O`, which “protection from virus-induced death” value is on record?
The value was 3.23% (inactive).

Which “protection from virus-induced death” value does the source give for `COc1ccc(-c2cc(=O)c3c(O)cc(O)cc3o2)cc1O` here?
The value was 1.16% (inactive).

For `NC(N)=NN=C(/C=C/c1ccc([N+](=O)[O-])o1)/C=C/c1ccc([N+](=O)[O-])o1`, which “protection from virus-induced death” value is on record?
Its value is -9.16% (inactive).

With `CCN(CC)c1ccc(C(=C2C=CC(=[N+](CC)CC)C=C2)c2cc(S(=O)(=O)O)ccc2S(=O)(=O)[O-])cc1` as the compound, how does the “protection from virus-induced death” value read?
The value was -6.8% (inactive).

With `CNC1[C@H](O)C(O[C@@H]2C(O)C(O[C@H]3O[C@H]([C@@H](C)NC)CC[C@H]3N)[C@@H](N)C[C@H]2N)OC[C@]1(C)O` (stereo not given in full) as the compound, how does the “protection from virus-induced death” value read?
Its value is -0.423% (inactive).

For `Nc1ccc2c(c1)CN1C(=O)c3ccccc3C1=N2`, which “protection from virus-induced death” value is on record?
The value was -6.32% [at 23.8 µM] (inactive).
